# Measured values published in PubChem BioAssay AID493098 (Sanford-Burnham Center for Chemical Genomics, 2011).
# In all, about 340,000 compounds went through this assay and about 1,700 (0.5%) were called active. The sample holds actives, similar compounds and a random draw of the others, so the mix is not that of the screen. Unmarked numbers belong to inactive results.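 How the source made its calls: active means compounds whose inhibition of the agonist-driven luminescence signal at 20 µM reaches about 50% (limit read from the data); inactive means the rest.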
# Biological target: C-C chemokine receptor type 6 (Homo sapiens) (UniProt P51684)
# Sequence (P51684 whole entry, looked up): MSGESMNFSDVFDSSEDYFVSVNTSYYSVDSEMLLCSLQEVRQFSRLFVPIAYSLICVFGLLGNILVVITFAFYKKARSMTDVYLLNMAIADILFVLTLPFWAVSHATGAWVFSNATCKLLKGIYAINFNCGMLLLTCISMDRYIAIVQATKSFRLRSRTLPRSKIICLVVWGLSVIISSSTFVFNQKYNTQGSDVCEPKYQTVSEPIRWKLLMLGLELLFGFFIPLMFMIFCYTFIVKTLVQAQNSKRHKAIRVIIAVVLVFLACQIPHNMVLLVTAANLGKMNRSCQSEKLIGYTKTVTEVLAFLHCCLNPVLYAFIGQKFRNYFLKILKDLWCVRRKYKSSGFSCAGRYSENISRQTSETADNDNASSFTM
# Assay: CCR6 receptor antagonists, primary screen, cell-based, CHO-K1, luminescence, beta-arrestin, uHTS (AID 493098);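 further: cells stimulated with CCL20 at 14 nM final; plate controls were DMSO with CCL20 for no effect and DMSO without agonist for full effect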
# Details: CHO-K1 CCR6 PathHunter beta-arrestin, CCL20-stimulated, at 20 µM, active compounds read high
row,SMILES,inhibition
1,Cc1c(NC(=O)CSc2nnnn2-c2ccc(C(=O)O)cc2)c(=O)n(-c2ccccc2)n1C,10.9%
2,NS(=O)(=O)c1cc(C(=O)OCC(=O)NNC(=O)c2ccccc2)ccc1Cl,0.62%
3,CCN(CC)C(=O)c1nc[nH]c1C(=O)N(C)Cc1ccccc1,9.33%
4,Cc1c(Cl)cccc1NC(=O)CSc1ccc(-c2cccnc2)nn1,12.9%
5,Cc1cccc(N(C)C(=O)c2cc(S(=O)(=O)N3CCCCC3)c[nH]2)c1,-9.41%
6,COc1cccc(CN2CCN(Cc3ccc4cccc(F)c4n3)CC2CCO)c1 (configuration not stated),11.8%
7,S=c1[nH]nc(/C=C/c2ccccc2)o1,-11.1%
8,C/C(N)=C(/C#N)C(=O)COC(=O)C1=NN(c2ccccc2)C(=O)CC1,7.03%
9,COc1cccc(/C=C2/SC(=S)N(CC(=O)NC3C=CS(=O)(=O)C3)C2=O)c1 (configuration not stated),-8.12%
10,CCOC(=O)NC(C(F)(F)F)(C(F)(F)F)P(=O)(c1ccccc1)c1ccccc1,11.6%
11,Cc1c(NC(=O)CSc2nnc(-c3cccnc3)n2N)c(=O)n(-c2ccccc2)n1C,5.23%
12,COc1ccc(OC(C)C(=O)Nc2cccnc2)cc1 (configuration not stated),9.87%
13,Cc1csc(SCC(=O)N(c2ccccc2)C(C)C)n1,13.7%
14,COC(=O)c1ccc([C@@H](O)[C@H](C)C(=O)CC(=O)OC(C)(C)C)cc1,0.65%
15,O=C(COC(=O)CCc1c[nH]c(=O)[nH]1)Nc1ccccc1Cl,-11.7%
16,CN(C(=O)CSc1nnc(Nc2ccccc2)s1)C1CCS(=O)(=O)C1 (configuration not stated),4%
17,CCOC(=O)c1cnc(Nc2nc3ccccc3o2)nc1CSC(=S)N1CCCCC1,66.8% (active)
18,COc1cc2c(-c3ccc4c(c3)OCO4)c(-c3ccsc3)oc(=O)c2cc1OC,21%
19,C/C=C/C=C/C(=O)O,-5.26%
20,CCc1nccn1S(=O)(=O)c1cccc([N+](=O)[O-])c1,3.26%
21,Cc1c(S(=O)(=O)N2CC(C)CC(C)C2)c(=O)n(C)c(=O)n1C (configuration not stated),-1.65%
22,CCc1c(C)nc2c(-c3ccccc3)c(C)nn2c1Nc1ccc(NC(C)=O)cc1,4.32%
23,CCCC1CCC(=NNC(=S)NCCc2ccccc2)CC1 (configuration not stated),54.4% (active)

row,SMILES,inhibition
1,C/C(=N\NC(=O)Cc1ccc(Cl)cc1)c1ccccn1,102% (active)
2,O=C(Nc1cccc([N+](=O)[O-])c1)Nn1cnnc1,12.5%
3,O=[N+]([O-])c1cc(Br)c(O)c(/C=N/Nc2nc3ccccc3s2)c1,54.2% (active)
4,COc1ccc2c(c1)[C@H]1[C@H](CO2)[C@H](c2ccccc2)[C@]2(C)C(=O)Nc3cc(F)c(F)cc3C(=O)N12,-0.31%
5,CN(C)C(=S)N=c1ssc(=S)n1Cc1ccco1,59.8% (active)
6,O=C(Cc1ccccc1)N1N=C(c2ccncc2)CC1(O)C(F)(F)F (configuration not stated),6.09%
7,Cc1cc(C)nc(SCc2ccccc2C#N)n1,-11.7%
8,CC(=O)c1ccc(N=C2SCCCN2C(=O)C2CCCCC2)cc1,12.7%
9,O=c1[nH]c(CN2CCN(S(=O)(=O)c3ccc4c(c3)OCCO4)CC2)nc2sc3c(c12)CCCC3,10.3%
10,CCOc1ccc(NC(=O)c2nc(SCC)ncc2Cl)cc1,3.21%
11,COC(=O)Cc1ccc(NC(=S)NCc2ccccc2)cc1,-10.8%
12,O=C(O)CCN(Cc1ccccc1)S(=O)(=O)c1c(Cl)cccc1Cl,4.62%
13,COc1ccc(C(=O)NC(=S)NNC(=O)CCc2ccccc2)cc1,63.5% (active)
14,COc1ccc(C2C(C(C)=O)=C(O)C(=O)N2c2nccs2)cc1 (configuration not stated),22.9%
15,N#C/C(=C\C1=C(N2CCOCC2)C(=C\c2ccccc2)/CC1)C(=O)Nc1ccccc1F,37.8%
16,CSc1nnc(NC(=O)c2nc(S(=O)(=O)Cc3ccc(C)cc3)ncc2Cl)s1,-1.49%
17,CCOc1cc(C(=O)OCC(=O)Nc2cccc(C)c2)ccc1OCC(=O)N1CCOCC1,1.35%
18,Cc1cccc(NC(=O)c2nc(S(=O)(=O)Cc3ccccc3)ncc2Cl)c1,82% (active)
19,Cc1ccc(CS(=O)(=O)c2ncc(Cl)c(C(=O)Nc3nnc(C)s3)n2)cc1,-7.39%
20,CC1=C/C(=N\OS(=O)(=O)c2ccccc2)C=CC1=O,80.3% (active)
21,O=C(Nc1ccccc1Cl)/C(Cl)=C(\Cl)S(=O)c1ccccc1 (configuration not stated),95.1% (active)
22,Cc1oc2c(c1C(=O)N1CCOCC1)C(=O)c1ccccc1C2=O,-12.2%
23,O=C(NC(Nc1nc2ccc([N+](=O)[O-])cc2s1)(C(F)(F)F)C(F)(F)F)c1ccccc1,34.6%

row,SMILES,inhibition
1,CC(=O)c1cccc(NC(=O)N2CCCC2C(=O)NCCC(C)C)c1 (configuration not stated),8%
2,COC(=O)c1cccc(N(C(=O)CNC(=O)c2cccs2)C(C(=O)NCC2CCCO2)c2ccc(OC)c(OC)c2)c1 (configuration not stated),-0.67%
3,CCOc1ccc(C(=O)NC(=S)Nc2ccc(NC(=O)C(C)C)cc2)cc1[N+](=O)[O-],28.1%
4,O=C(Nc1ccc(F)cc1)c1ccc(S(=O)(=O)NCc2cccnc2)cc1,-1.15%
5,O=C(Nc1ccc(Br)cc1F)C1CC(=O)N(C2CCCCC2)C1 (configuration not stated),1.54%
6,COc1cc(CN2CC(C)CC(C)C2)cc([N+](=O)[O-])c1O (configuration not stated),5.99%
7,Cc1cccc(-n2c(O)c(C=Nc3ccccc3N)c(=O)[nH]c2=O)c1,88.4% (active)
8,CCC(C)N(C(=O)Cn1nc(C)c([N+](=O)[O-])c1C)C1CCS(=O)(=O)C1 (configuration not stated),-5.11%
9,COc1ccc(N2CCN(CCNC(=O)c3nnc(Cc4c(F)cccc4Cl)o3)CC2)cc1,14.8%
10,COc1cc(NS(=O)(=O)c2ccc3ccccc3c2)c2ncccc2c1,13.2%
11,CC(C)NC(=O)c1ccc(Sc2ccccc2)c([N+](=O)[O-])c1,10.2%
12,COC(=O)C1NN=C(C(=O)c2ccc(Br)cc2)C1c1cccc(Br)c1 (configuration not stated),52.8% (active)
13,Cc1ccccc1N1C(=O)C2ON(c3ccccc3)C(c3ccncc3)C2C1=O (configuration not stated),-6.39%
14,N#CCCn1cnc2ccccc21,8.21%
15,CC1(C)CC2CC(C)(CN2c2ncnc3ccc(Br)cc23)C1 (configuration not stated),10.7%
16,C#CCOc1ccc(/C=C2/C(=O)NN(c3ccccc3)C2=O)cc1OC,12%
17,CCOc1ccc(C(=O)NC(=S)Nc2ccc(N3CCOCC3)c(Cl)c2)cc1[N+](=O)[O-],53.9% (active)
18,O=C1Nc2ccc([N+](=O)[O-])cc2C1=Nc1cccc(CO)c1,57.4% (active)
19,CCc1ccc(CNC(=O)C2CCCN(c3nc4ccccc4o3)C2)cc1 (configuration not stated),-4.97%
20,O=C(N/N=C/c1cc(Cl)cc([N+](=O)[O-])c1O)C(O)(c1ccccc1)c1ccccc1,54.2% (active)
21,Cc1nn(C(C)CC(=O)O)c(C)c1C (configuration not stated),-5.98%
22,Cc1ccc(Br)c(NS(=O)(=O)c2cccc(C(=O)N3CCNC(=O)C3)c2)c1,-11%
23,O=C(CCc1ccccc1)NNC(=O)COc1ccc(Cl)cc1,7.8%

row,SMILES,inhibition
1,COc1ccc(OC)c(CCNC(=O)c2nn(C)c3c2CS(=O)(=O)c2ccccc2-3)c1,9.14%
2,O=[N+]([O-])c1ccccc1S(=O)(=O)Nc1cccc2cccnc12,54.6% (active)
3,Cc1cnc(C(=O)N2CCCC(C(=O)c3ccc(C(F)(F)F)cc3)C2)cn1 (configuration not stated),15.2%
4,CC1CCCC(NC(=O)CSc2nccn2C)C1C (configuration not stated),7.72%
5,O=[N+]([O-])c1ccc(C=NN=Cc2ccc([N+](=O)[O-])cc2)cc1,9.6%
6,CCC(=C/c1sc2ccc3ccccc3c2[n+]1C)/C=C1\Sc2ccc3ccccc3c2N1C,66.6% (active)
7,COc1ccc(C(=O)NC2CC2)cc1OC1CCN(C/C=C/c2ccccc2)CC1,3.46%
8,COc1ccc(C(=O)c2oc3ccc(Br)cc3c2NC(C)=O)cc1,3.07%
9,CSCCC(NC(=O)COc1ccccc1)C(=O)OCCOc1ccc(Br)cc1 (configuration not stated),12.1%
10,O=C(COC(=O)c1cc(S(=O)(=O)N2CCOCC2)ccc1Cl)NCCc1ccccc1,9.32%
11,COc1cccc(CNC(=O)c2cccnc2Sc2ccc(Cl)cc2)c1,-12.9%
12,CC(C)[C@H](NC(=O)N1CCn2c1nc1ccccc12)C(=O)NCCc1ccccc1,20.7%
13,CC(=O)/C(=N\Nc1ccc(Cl)cc1Cl)Sc1cccc2cccnc12,65.9% (active)
14,CCOC(=O)c1c(C)[nH]c(C)c1S(=O)(=O)NCCCc1ccco1,0.21%
15,O=C1Nc2ccc(Br)cc2/C1=N/N=C/C1=C(N2CCOCC2)C(=C\c2ccccc2)/CC1,55.1% (active)
16,O=[N+]([O-])/C=C/c1ccc2c(ccn2Cc2ccccc2)c1,91.2% (active)
17,COc1ccc(NC(=O)c2oc3ccc(S(=O)(=O)N4CCOCC4)cc3c2C)cc1,8.2%
18,CN(CC(=O)Nc1cccc(F)c1)C(=O)C1CSC2(C)CCC(=O)N12 (configuration not stated),9.77%
19,CC(NC(=O)c1ccccc1)C(=O)Nc1ccccc1 (configuration not stated),-0.64%
20,Cc1cc(Cl)nc(NC(=O)Nc2cccc(Cl)c2)n1,16%
21,CCOc1ccc(NC(=O)COC(=O)C2CCC(=O)N2)c([N+](=O)[O-])c1 (configuration not stated),-15.3%
22,O=C(N/N=C/c1cc(Br)c(O)c([N+](=O)[O-])c1)C(O)(c1ccccc1)c1ccccc1,33.5%
23,Cc1ccc(/C([O-])=C(/C(=S)NCc2ccco2)[n+]2ccccc2)cc1[N+](=O)[O-],14.2%
